Source: PubChem BioAssay
A selection: hits, their analogues and other compounds. The true share with any hit is near 19%.
IL1B secr inh: qHTS for Inhibitors of Inflammasome Signaling: IL-1-beta AlphaLISA Primary Screen | THP-1 LPS/ATP IL-1B secretion, AlphaLISA, 16 h; hits give low values | activity change, % at 57.5 µM | 4.7% of 360,000 active | AID 743279, 2014; in the data active = activity change below about -50%; inconclusive = mostly about -30% to -49%
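THP-1 cells pretreated 1 hr with compounds (up to 57.5 uM final), then stimulated with LPS (250 ng/mL final) plus ATP (1.25 mM final); secreted IL-1B measured by AlphaLISA after 16 hr, decreased signal indicating inhibition.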
HT1080 IDH1KD tx: qHTS for induction of synthetic lethality in tumor cells producing 2HG: qHTS for the HT-1080-IDH1KD cell line; HT-1080 IDH1 knockdown viability, ATP luminescence, 48 h; Potency, µM (titrated, usually from 46.1 µM), most hits filed as cytotoxic; 2% of 360,000 active; AID 686971, 2013
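After a 2 h attachment period, IDH1KD HT-1080 cells took pin-transferred compound for 48 h at 37 °C; ATP-based luminescence after 10 min room-temperature reagent incubation reported viability.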
HT1080-NT tox: qHTS for induction of synthetic lethality in tumor cells producing 2HG: qHTS for the HT-1080-NT fibrosarcoma cell line | HT-1080-NT fibrosarcoma viability, CellTiter-Glo ATP luminescence, 48 h | Potency, µM (titrated, usually from 46.1 µM), most hits filed as cytotoxic | 1.6% of 360,000 active | AID 686970, 2013;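 also: NT is the 2HG producing partner of a matched IDH1 knockdown line; nearly all actives have a fitted effect of over 55% in size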
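HT-1080-NT fibrosarcoma cells (2HG-overproducing), 750 cells/well in RPMI with 5% FBS, dosed after 2 h and incubated 48 h at 37C. CellTiter-Glo luminescence normalized to DMSO and no-cell wells; concentration-response curves fitted and classed.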
DT40 TDP1 CPT: qHTS for Inhibitors of human tyrosyl-DNA phosphodiesterase 1 (TDP1): qHTS in cells in presence of CPT; chicken DT40 Tdp1-/-;hTDP1 cells + 20 nM CPT, ATP luminescence, 48 h; Potency, µM (top dose mostly 46.2 µM), usual class: inhibitors; 12% of 420,000 active; AID 686979, 2013; also: nearly all actives have a fitted effect of over 55% in size
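Cell growth measured by CellTiter-Glo luminescence after a minimum 48 h, 37 C compound exposure with 20 nM CPT in Tdp1-knockout DT40 cells stably expressing hTDP1, seeded 400/well; qHTS titration format.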
TDP1 cell noCPT: qHTS for Inhibitors of human tyrosyl-DNA phosphodiesterase 1 (TDP1): qHTS in cells in absence of CPT; DT40 Tdp1-/- hTDP1 cells, no CPT, ATP luminescence, 48 h; Potency, µM (doses to about 46.2 µM), actives largely listed as inhibitors; AID 686978, 2013; 15% of 420,000 active; also: nearly all actives have a fitted effect of over 55% in size
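A cellular qHTS used chicken DT40 cells lacking endogenous Tdp1 but carrying stably transfected human TDP1. Compounds were applied without camptothecin, and cell growth kinetics were judged by ATP-dependent luminescence after ≥48 hr.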
Numbers stand for hits; i = inactive; ? = inconclusive; nt = no result shown; [ ] = another dose, or the depositor's remark. Unless noted, calls follow the shape of the dose curve; as a rule, active = well fitted curve in the direction sought with a large enough effect; inconclusive = small, poorly fitted or top-dose-only effect, or another doubt; inactive = no such curve, though single readings can be large; an effect the other way counts as inactive or inconclusive.

SMILES | IL1B secr inh | HT1080 IDH1KD tx | HT1080-NT tox | DT40 TDP1 CPT | TDP1 cell noCPT
CCOC(=O)[C@]12Cc3cc(C)ccc3[C@H]1N(C1CCCCC1)C(=O)c1ccccc12 | -111 | 3.7µM | 3.7µM | 2.3µM | 2.9µM
CC(C)(C)N1CC(C(=O)c2ccccc2)C1c1ccccc1 (stereo not drawn) | -80.2 | ? | i | i | i
Cc1ccc(-c2nc3cc(C)c(Br)c(C)n3c2Cc2cccc(Cl)c2)cc1 | i | i | i | i | ?
Cn1c(O)c(Cc2cccc(Cl)c2Cl)c(=O)n(C)c1=O | i | i | i | i | i
Oc1ccc2c3c1O[C@H]1[C@@H](O)CC[C@@]4(O)C(C2)N(CC2CCC2)CCC314 (stereo partly drawn) | nt | i | i | i | i
Cc1cc(=O)oc2c(C)c(OCC(=O)N3CCC(C(=O)O)(c4ccccc4)CC3)ccc12 | i | i | i | i | i
COCc1c(C(=O)N2CCC(c3ccccc3)CC2)cnn1-c1nccc(-c2cc(C)sc2C)n1 | nt | nt | nt | i[9.04 µM] | ?
O=C(Cc1ccccc1)OC(COCc1ccccc1)CN1CCOCC1 (stereo not drawn) | i | i | i | i | i
CSc1nc(C)c(Br)c(N2CC2)n1 | i | i | i | i | ?
CCCCCn1c(=O)c(C(=O)Nc2cc(C)ccn2)c(O)c2ccccc21 | i | i | i | 7.3µM | 7.3µM
CCC1C(=O)OC[C@H]1Cc1cncn1C (stereo partly drawn) | nt | nt | nt | i | i
Cc1ccc(C)c(OCC(=O)N2CCCN(C)CC2)c1 | i | i | i | i | i
CN(C)c1ccc(C2C3C=CC(C3)C2(C#N)C(=O)O)c(Br)c1 (stereo not drawn) | i | i | i | i | i
C[C@H](NC(=O)N1C[C@H]2C[C@@H](C1)c1cccc(=O)n1C2)C(=O)Nc1ccccc1F | i | i | i | i | i
Cc1ccccc1OP(=O)(Oc1ccccc1C)N1CCOCC1 | i | i | i | ? | ?
CCCCn1c(O)c(C(C)=Nc2ccc(OCC)cc2)c(=O)[nH]c1=O | i | i | i | 18.4µM | 23.1µM
Cc1nc2cc([N+](=O)[O-])ccc2c(=O)n1-c1cccc(Br)c1 | i | i | i | ? | 18µM
CCCCCn1c(=O)c(C(=O)Nc2ccccc2C)c(O)c2ccccc21 | i | i | i | i | i
COC(=O)C1=C(c2ccc(Cl)c(C(F)(F)F)c2)C[C@@H]2CC[C@H]1N2C(=O)NCc1ccco1 | -65 | i | i | ? | 21µM
COc1ccc(C(=O)Nc2ccc3c(c2)N(C)C(=O)c2ccccc2S3)cc1OC | nt | nt | nt | 2.9µM | 2.6µM
NC(=O)Cn1cc(C(=O)c2ccccc2)c2ccccc21 | i | i | i | i | i
CCOC(=O)c1c(NS(=O)(=O)c2ccccc2)n(CCCOC)c2nc3ccccc3nc12 | -96 | ? | ? | ? | ?
OC12Oc3ccccc3C=C1N1CCC2CC1 (stereo not drawn) | i | i | i | i | i
COC(=O)C1=C(c2ccc(F)cc2OCc2ccccc2)C[C@@H]2CC[C@H]1N2C(=O)NCc1ccccc1C(F)(F)F | i | i | i | ? | ?
CCOC(=O)[C@]12Cc3ccccc3[C@H]1N(C(C)C)C(=O)c1ccccc12 | -116 | 21µM | ? | ? | 23µM
SMILES | IL1B secr inh | HT1080 IDH1KD tx | HT1080-NT tox | DT40 TDP1 CPT | TDP1 cell noCPT
CCCCCCC(=O)N/N=C/c1c(O)n(CCCC)c(=S)[nH]c1=O | i | ? | ? | ? | 18.4µM
Cc1ccc(O)c(C(CCN(C(C)C)C(C)C)c2ccccc2)c1 (stereo not drawn) | nt | nt | nt | i | i
Fc1ccc(N2Cc3ccccc3-n3nncc3C2)cc1 | i | i | i | ? | ?
Cc1ccc(C2=NC(C)(C)N3C2C3c2ccc([N+](=O)[O-])cc2)cc1 (stereo not drawn) | i | i | i | ? | 20.6µM
CCOC(=O)C1(CCc2ccccc2)CCN(Cc2cccc3c2OCO3)CC1 | -85.3 | ? | ? | ? | 9.2µM
COc1ccc([N+](=O)[O-])cc1NC(=O)COC(=O)c1ccccc1C(=O)c1ccccc1 | -52 | i | i | i | ?
